Assay outcomes from PubChem BioAssay.
Shown are actives, neighbours in structure and some others; about 2.2% of the full set was active somewhere.
IL2 activator: IL-2 activation; IL-2 activation reporter assay, cell-based qHTS; stimulated with anti-CD3/CD4/CD28 beads; in transgenic mouse T cells; activation, % (series mostly up to about 46 µM); hit rate 0.065% among 360,000; AID 652025; in the data active means activation above about 50%; inconclusive means mostly about 30% to 49%
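EGFP and DsRed fluorescence is measured by plate cytometry in unstimulated transgenic mouse T cells exposed to compound for 60 minutes, then stimulated 18 hours at 37 degrees C with anti-CD3/anti-CD4 beads plus anti-CD28.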
mIDH1 inhibitor: human IDH1 R132H inhibition. IDH1-R132H enzyme, NADPH consumption, diaphorase/resazurin fluorescence. Potency, µM (doses to about 76.6 µM), most hits filed as inhibitors. O75874. hit rate 0.093% among 390,000; further: nearly all actives have a fitted effect of over 65% in size
Target sequence (O75874 whole entry R132H, stated change not applied): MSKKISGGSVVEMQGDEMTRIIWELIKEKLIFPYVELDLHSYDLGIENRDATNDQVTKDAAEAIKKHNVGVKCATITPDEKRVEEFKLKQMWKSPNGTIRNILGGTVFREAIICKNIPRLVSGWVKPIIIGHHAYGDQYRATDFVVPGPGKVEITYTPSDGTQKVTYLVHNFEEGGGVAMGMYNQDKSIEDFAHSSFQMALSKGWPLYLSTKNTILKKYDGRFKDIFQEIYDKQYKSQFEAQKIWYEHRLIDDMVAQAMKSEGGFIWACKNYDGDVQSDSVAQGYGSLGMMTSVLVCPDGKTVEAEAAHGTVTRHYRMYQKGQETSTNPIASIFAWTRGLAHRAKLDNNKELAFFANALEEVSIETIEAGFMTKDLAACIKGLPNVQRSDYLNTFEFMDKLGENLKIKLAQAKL
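IDH1-R132H (0.5 ug/mL) preincubated 30 min with compound, then NADPH (0.016 mM) and alpha-KG (2 mM) added; 80 min at RT, pH 7.5. Remaining NADPH coupled via diaphorase/resazurin to fluorescence (540/590 nm); concentration-response curves normalized to no-enzyme control.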
BRCA1 expr up: BRCA1 expression activation. MCF7-BRCA1-FFLuc reporter, luminescence, 48 h; response scale: scaled: vehicle 0%, 10 µM genistein 100%. Potency, µM (titrated, usually from 46.1 µM), most hits filed as activators. hit rate 1.1% among 380,000; further: nearly all actives have a fitted effect of over 80% in size
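Luminescence from a BRCA1-driven firefly luciferase in MCF7 cells was the read-out, taken 15 min after substrate addition following 48 h compound exposure at 37 °C. Data were normalized to a 10 microM genistein control and DMSO vehicle.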
Giardia killer: kills Giardia lamblia; Giardia lamblia trophozoite viability; activity change, % at 7.66 µM, hits read low; hit rate 0.15% among 340,000; AID 540267; in the data active means activity change below about -80%; inconclusive means between about -30% and that limit;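 further: parasites exposed to compound for two days anaerobically before the ATP read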
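Anaerobic 48 hrs incubation at 37 deg C of 100 trophozoites/well with test compounds; ATPLite 1-Step luminescence, 15-30 min RT, reports cellular ATP as viability.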
rTrxR1 inhibitor: inhibitors of rat thioredoxin reductase 1; O89049; recombinant rTrxR1, NADPH fluorescence consumption, selenite substrate; hit rate 1% among 390,000; Potency, µM (top dose mostly 114 µM), usual class: inhibitors; AID 588453; further: nearly all actives have a fitted effect of over 65% in size
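Rat TrxR1 (90 nM in the dispensed reagent) was pre-reduced with 400 uM NADPH for 5 min at room temperature, then incubated with compound for 15 min. After 400 uM selenite was added, NADPH fluorescence (Ex 340/Em 450 nm) was followed for 8 min.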
TrxR1 substrate: is turned over as a substrate by rat TrxR1. O89049. purified TrxR1 substrate turnover, NADPH consumption readout. Potency, µM (doses to about 114 µM). hit rate 0.01% among 390,000; further: nearly all actives have a fitted effect of over 50% in size
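Rat TrxR1, dispensed at 90 nM, was prereduced with 400 uM NADPH (final) for 5 min at ~22 deg C, then incubated with compound 15 min before 400 uM selenite. A first-read NADPH fluorescence drop versus no-compound background flagged substrates.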
Of the large screens only hits and unclear results are named; the others gave an inactive call. Unless noted, the call rests on the fitted dose curve; in most records, active means well fitted curve in the direction sought with a large enough effect; inconclusive means small, poorly fitted or top-dose-only effect, or another doubt; inactive means no such curve, though single readings can be large; an effect the other way counts as inactive or inconclusive.

CSc1ccc(/C=N/n2c(C)cc(C)cc2=O)cc1	BRCA1 expr up 10µM
CCc1ccccc1NC(=O)c1sc(-n2nc(C)c(Cc3ccccc3)c2C)nc1C	none (no result: IL2 activator, BRCA1 expr up, Giardia killer)
Cc1ccc(C(=O)Nc2nc3n(n2)C(c2ccc(F)cc2)C=C(c2ccccc2)N3)cc1 (stereo not given)	none (no result: IL2 activator, BRCA1 expr up, Giardia killer)
COc1ccc2c(c1)CCc1c(C(=O)N3CCCCCC3)noc1-2	BRCA1 expr up inconclusive, rTrxR1 inhibitor 11µM
COC(=O)CCS(=O)(=O)c1nc(-c2ccccc2)cc(C(F)(F)F)n1	rTrxR1 inhibitor 18µM
Cc1ccc(NC(=O)CSc2nccn2Cc2ccco2)cc1	BRCA1 expr up 10µM
COC(=O)c1ccccc1NC(=S)NC(=O)c1ccc(C)cc1	rTrxR1 inhibitor 40µM
CC(C)(C)c1csc(NC(=O)c2ccc(Br)o2)n1	BRCA1 expr up 10µM
CCCC(=O)N1CCN(c2nc3ccc(F)cc3s2)CC1	none (no result: IL2 activator, BRCA1 expr up, Giardia killer)
O=C(CSc1ccc(Br)cc1)NC1CCCCCC1	none
O=C(Nc1ccc2c(c1)OCCO2)N1CCN(Cc2ccccc2)CC1	BRCA1 expr up 13µM
CCOc1ccccc1C(c1c(O)nc(SC)[nH]c1=O)c1c(O)nc(SC)[nH]c1=O	rTrxR1 inhibitor inconclusive
Cc1cc(NC(=O)c2cccc(Oc3ccccc3)c2)n[nH]1	BRCA1 expr up 11µM
CCC(C)NC(=O)Cn1c(=O)n(Cc2ccc(C(=O)NCc3ccc(C)cc3)cc2)c(=O)c2ccccc21 (stereo not given)	none (no result: IL2 activator, Giardia killer)
CCCN1CCC(=O)N(C(CSc2ccc(Br)cc2)CC(C)C)CC1 (stereo not given)	none (no result: IL2 activator, mIDH1 inhibitor, BRCA1 expr up)
COc1ccc(NC2C=CS(=O)(=O)C2)cc1 (stereo not given)	rTrxR1 inhibitor 16µM
Cn1nc(C(=O)NCCc2ccc(Cl)cc2)c2c1-c1ccccc1SC2	none (no result: IL2 activator, BRCA1 expr up, Giardia killer)
CCCCn1cnc2c(SCc3ccccc3)nc(N)nc21	BRCA1 expr up 7.1µM
Cc1ccc(S(=O)(=O)CNC(=S)c2cccc(C)c2)cc1	rTrxR1 inhibitor inconclusive
O=C(Nc1ccc2c(c1)OCO2)Nc1ccc(Br)cn1	BRCA1 expr up 2.82µM
C=C(C)CSc1nnc(-c2ccc(OC)cc2)n1N	BRCA1 expr up inconclusive
COc1ccc(C(=O)NC(=S)Nc2ccc(S(=O)(=O)Nc3cc(C)on3)cc2)cc1OC	rTrxR1 inhibitor inconclusive
O=C(NCc1ccc(F)cc1)c1c2c(nc3ccccc13)CCC2	BRCA1 expr up 14µM
CCOC(=O)N1CCN(c2cc(=O)n(-c3ccc(Br)cc3)c(=O)[nH]2)CC1	rTrxR1 inhibitor 18µM
Cc1c(C(=O)Nc2cccc(C(F)(F)F)c2)sc2nc3n(c(=O)c12)CCC3	none (no result: IL2 activator, BRCA1 expr up, Giardia killer)
COC(=O)C1C2C=CC3(CN(Cc4ccco4)C(=O)C13)O2 (stereo not given)	rTrxR1 inhibitor inconclusive
O=C(c1cc(-c2ccc(O)cc2)on1)N1CCc2ccccc2C1	none
Cc1cc(NS(=O)(=O)c2ccc(NC(=S)NC(=O)c3ccc(C(C)(C)C)cc3)cc2)no1	rTrxR1 inhibitor 45µM
Cc1cc(Cl)ccc1OCCCC(=O)N1CCN(C(=O)c2ccco2)CC1	rTrxR1 inhibitor 28µM
Cc1ccc2nc(NC(=O)CSc3nccn3Cc3ccccc3)sc2c1	none (no result: IL2 activator, Giardia killer)
CCN(CC)CCNC(=O)c1ccc2c(c1)NC(=O)C(CS(=O)(=O)Cc1ccc(F)cc1Cl)N2 (stereo not given)	none (no result: IL2 activator, BRCA1 expr up, Giardia killer)
O=C(CNC(=O)c1ccccc1F)Nc1ccc2c(c1)OCO2	BRCA1 expr up 7.94µM, Giardia killer inconclusive
CCOC(=O)c1ccc(OS(=O)(=O)c2ccccc2)c(OC)c1	BRCA1 expr up 5.62µM
CC(=O)Nc1ccc(NC(=O)CSc2nccn2Cc2ccccc2)cc1	none
O=c1c2ccccc2sc2ccc(NCCCN3CCOCC3)cc12	BRCA1 expr up 11µM
CCOc1ccc(NC2C=CS(=O)(=O)C2)cc1 (stereo not given)	rTrxR1 inhibitor inconclusive
Cc1occc1C(=O)N/N=C/C=C/c1ccccc1	BRCA1 expr up 10µM
